We go through 40 compounds from PubChem BioAssay (NCATS).

Structures are written as SMILES. Inconclusive results are not listed. Values without a mark were called inactive. Calls of active or inactive are those of the source. Calls come from the whole dose curve; as a rule, active = well fitted cell-killing curve with a large enough effect; inconclusive = small, poorly fitted or top-dose-only effect; inactive = flat fitted curve, though single readings scatter.
Potency is the fitted concentration of half-maximal effect.

The assay in a line: Quantitative highthroughput screen to assess conditional lethalithy of P12 Ichikawa cells grown in RPMI1640 with dialyzed fetal bovine serum (RPMI+ds) (AID 1963880). Note: nearly all actives have a fitted effect of over 35% in size. The conditions noted are these: ATP luminescence, 48 h; Potency: P12-Ichikawa viability; series mostly up to 45.8 µM; viability: at the top concentration. The text has this:
Assay Provider: Jason Cantor Ph.D.
Department of Biochemistry
University of Wisconsin-Madison, Madison, WI, USA
Chemical screening studies have identified drug sensitivities across hundreds of cancer cell lines but most putative therapeutics fail to translate. Discovery and development of drug candidates in models that more accurately reflect nutrient levels in human blood is a major challenge. Here we performed high-throughput screens in conventional versus Human Plasma-Like Medium (HPLM) to identify compounds that were "missed" when screening using the artificial culture condition. Sets of conditional anticancer compounds spanned phases of clinical development and included non-oncology drugs were assessed. […] We also traced conditional phenotypes for several chemotherapeutics to availability of HPLM-specific metabolites and confirmed others for compounds whose reported targets are encoded by nonessential genes. Our findings establish generalizable strategies for exploiting conditional lethality in HPLM to reveal therapeutic candidates and mechanisms of action in cancer cells.
Described herein are the results of each viability screens against three cell lines: NOMO1 (an acute myeloid leukemia cell line); P12-Ichikawa (a T-cell acute lymphoblastic leukemia); and SEM (a B-cell ALL). Each assay was screened using 3 different cell culture media: homemade human plasma-Like medium with 10% dialyzed fetal bovine serum (HPLM+ds); RPMI1640 with 10% untreated FBS and 5mM glucose (RPMI+s); and RPMI1640 with 10% dialyzed fetal bovine serum and 5 mM glucose (RPMI+ds).
PROTOCOL TABLE (as described by Inglese J, Shamu CE and Guy RK. 2007)
SEQUENCE No. (e.g., 1, 2, 3, etc.); […] (e.g., Cells, Incubation, Reagent, etc.); VALUE and DESCRIPTION.
1; Cells; 5 uL; white, solid bottom 1536-well Greiner assay plate.
2; Compounds; 23 nL; Kalypsis pin tool (Wako USA) equipped with a 1536-well pin head to transfer to the assay plates.
3; Incubation; 48 hours; 37C incubation.
4; Reagent; 3 uL; CellTiter Glo (Promega).
5; Incubation; 5 min, room temperature
6; Detection; Luminescence, Viewlux PerkinElmer.
NOTES (numbers refer to Sequence numbers above)
1. Briefly, 5 ul of cell reagent was dispensed using a Multidrop Combi Dispenser. The NOMO1 and SEM cells were plated at 500 cells/well and the P12-Ichikawa line at 1000 cells/well.
2. After seeding the cells, 23 nL of MIPE 4.1 library compounds (in DMSO) were added to each plate using a Kalypsys 1536 Pintool dispenser. Bortezomib at final concentration of […] and DMSO were added to each plate as positive and negative controls respectively. For each screen, MIPE 4.1 compounds were added over an eleven-point concentration range […] in 3-fold dilutions.
3. Each plate was covered with a stainless steel gasketed lid to prevent evaporation and incubated for 48 hour at 37C, 95% relative humidity, and 5% CO2.
4-5. Three microliter CellTilter-GloTM luminescent substrate mix (Promega) reagent was added to the assay plate and incubated at room temperature for 5 min.
6. The luminescence signal was measured using a ViewLux (PerkinElmer) multiplate reader with a 2 second exposure time per plate. Data for each compound were normalized as percent viability such that measurements for DMSO and the empty well controls in each plate were defined as 100% and 0%, respectively.
`CCCCCCCCCCCCCC(=O)N[C@H](CO)[C@H](O)c1ccc([N+](=O)[O-])cc1`: the Potency is 2.64 µM (active).

As to `CCOc1cc(N)c(Cl)cc1C(=O)NCC1CN(Cc2ccc(F)cc2)CCO1` (stereo not given), the viability (in general, a read-out of living cells in per cent, often relative to untreated cells) is 96.8%.

Turning to `Cc1ccc([N+](=O)[O-])cc1S(=O)(=O)N(C)N=Cc1cnc2ccc(Br)cn12`, the Potency was 0.132 µM (active).

As for `CCC(=O)NCC[C@@H]1CCc2ccc3c(c21)CCO3`, the “viability” value was 97.3%.

Regarding `Nc1ccn([C@@H]2O[C@H](CO)[C@@H](O)C2O)c(=O)n1` (stereo not given in full), the “viability” value was 96.6%.

`CN1[C@H]2CC[C@H]1CC(OC(=O)c1c[nH]c3ccccc13)C2` (stereo not given in full): the “viability” value is 99.5%.

For the compound `OC[C@H]1O[C@@H](Oc2cc(O)cc(C=Cc3ccc(O)cc3)c2)[C@H](O)[C@@H](O)[C@H]1O`, the “viability” value was 91.6%.

In the case of `COc1cc([C@@H]2c3cc4c(cc3[C@H](O)[C@H]3COC(=O)[C@@H]23)OCO4)cc(OC)c1OC`, the Potency is 0.469 µM (active).

Regarding `CCNC(=O)Nc1ccc2ncc(Nc3ccc(C)cc3)nc2n1`, the “viability” value is 87.5%.

Regarding `CN(C)c1ccc(C(=C2C=CC(=[N+](C)C)C=C2)c2ccc(N(C)C)cc2)cc1`, the Potency was 0.132 µM (active).

For the compound `CCOC(=O)N1CCN([N+]([O-])=NOc2cc(ON=[N+]([O-])N3CCN(C(=O)OCC)CC3)c([N+](=O)[O-])cc2[N+](=O)[O-])CC1`, the “viability” value was 105%.

As to `O=C1CCC(N2C(=O)c3ccccc3C2=O)C(=O)N1` (stereo not given), the “viability” value is 97.1%.

Consider `NC(=O)c1ncn([C@@H]2O[C@H](CO)[C@@H](O)[C@@H]2O)c1O`, for which the “viability” value is 96.4%.

Take `O=C1Cc2cc(CCN3CCN(c4nsc5ccccc45)CC3)c(Cl)cc2N1`: the “viability” value was 86.2%.

Turning to `CC(=O)N(C)C1(c2ccccc2)CCN(CCC[C@]2(c3ccc(Cl)c(Cl)c3)CCCN(C(=O)c3ccccc3)C2)CC1`, the Potency is 2.96 µM (active).

On to `OCCCNc1cc(-c2ccnc(Nc3cccc(Cl)c3)n2)ccn1`, for which the Potency is 0.469 µM (active).

As for `O=C(NCCS(=O)(=O)c1ccc(C(F)(F)F)cn1)c1ccc(Cl)cc1`, the “viability” value is 98.4%.

On to `CC(c1cc2ccccc2s1)N(O)C(N)=O` (stereo not given), for which the “viability” value is 97.5%.

Consider `COCCCOc1ccnc(CS(=O)c2nc3ccccc3[nH]2)c1C` (stereo not given), for which the “viability” value is 102%.

Turning to `COc1cc(Cl)cn2c(-c3cccc(NC4CNC4)n3)cnc12`, the “viability” value was 110%.

On to `Cc1cc(CS(=O)(=O)c2ccccc2)cc(OCc2ccc(CN3CCC[C@H]3CO)cc2)c1`, for which the Potency is 1.18 µM (active).

Turning to `CN(C)CCc1c[nH]c2ccc(C[C@H]3COC(=O)N3)cc12`, the Potency was 10.5 µM (active).

In the case of `CN(C)c1ccc(C2Nc3ccc4ccccc4c3C3=C2C(=O)CC(C)(C)C3)cc1Br` (stereo not given), the “viability” value was 101%.

Consider `Nc1ccc(C(=O)c2cc3c(ccc4ccccc43)[nH]2)cc1`, for which the Potency is 5.9 µM (active).

Turning to `COc1ccc2c(Oc3ccc(NC(=O)c4c(C)n(CC(C)(C)O)n(-c5ccccc5)c4=O)cc3F)ccnc2c1`, the “viability” value is 81.3%.

In the case of `CC[C@H](CO)Nc1nc(NCc2ccccc2)c2ncn(C(C)C)c2n1`, the “viability” value is 101%.

`CC(=O)Nc1cccc(-n2c(=O)n(C3CC3)c(=O)c3c(Nc4ccc(I)cc4F)n(C)c(=O)c(C)c32)c1`: the Potency is 4.69 µM (active).

As to `Cc1nc(Nc2n[nH]c3c2CN(C(=O)N[C@H](CN(C)C)c2ccccc2)C3(C)C)c2sccc2n1`, the Potency is 1.48 µM (active).

For `N#Cc1ccc(NC(=O)Nc2ccccc2Br)c2n[nH]nc12`, the “viability” value was 82.1%.

As to `CC(C)(O)CNc1nc(Nc2ccnc(C(F)(F)F)c2)nc(-c2cccc(C(F)(F)F)n2)n1`, the Potency was 2.95 µM (active).

With `COc1ccc(-c2nc3ccc(C4=NNC(=O)CC4C)cc3[nH]2)cc1` (stereo not given), the “viability” value is 79%.

Take `CN1CCN(Cc2ccc(NC(=O)Nc3ccc(Oc4cc(NC(=O)C5CC5)ncn4)cc3)cc2C(F)(F)F)CC1`: the Potency is 0.418 µM (active).

As for `COc1ccc(C=Cc2cc(OC)c(OC)c(OC)c2)cc1NC(=O)[C@H](N)CO`, the Potency is 0.0469 µM (active).

In the case of `C#C[C@]1(O)CC[C@@H]2[C@@H]3CCc4cc(O)ccc4[C@H]3CC[C@@]21C`, the Potency was 16.6 µM (active).

As to `COc1cc(N2CCC(C(N)=O)CC2)ccc1Nc1nc(N)c(Cl)c(Nc2ccccc2S(=O)(=O)C(C)C)n1`, the Potency was 18.7 µM (active).

For the compound `Cc1cc(Nc2cc(N3CCN(C)CC3)nc(C=Cc3ccccc3)n2)n[nH]1`, the Potency was 2.7 µM (active).

As to `CCn1cc(C(=O)O)c(=O)c2cc(F)c(N3CCN(C)CC3)cc21`, the Potency is 4.69 µM (active).

In the case of `COc1cc(NC(=O)c2ccc(-c3ccc(Cl)cc3)o2)cc(OC)c1`, the “viability” value is 96.4%.

Consider `Cc1cc(C(=O)NOCCO)c(Nc2ccc(I)cc2F)n(C)c1=O`, for which the “viability” value is 69.5%.

For the compound `CC(C)c1cnn2c(NCc3ccccc3)cc(N[C@@H](CO)[C@H](O)CO)nc12`, the Potency was 1.18 µM (active).
